# Unmarked numbers belong to inactive results.
# How the values were obtained:
# Experiment in all cases: log2 ratio of Biotin-Ahx-Ub-VS probe labelling (fragment/DMSO); higher = less target engagement (more negative = stronger competition), active = hit call of the paper (q ≤ 0.05, log2 ratio ≤ -1)
# Conditions in all cases: compound concentration: 200 uM; treatment time: 3 h
# OTUD6B = molecular target: T1, OTUD6B (UniProt Q8N6M0)
# T1 sequence (whole entry): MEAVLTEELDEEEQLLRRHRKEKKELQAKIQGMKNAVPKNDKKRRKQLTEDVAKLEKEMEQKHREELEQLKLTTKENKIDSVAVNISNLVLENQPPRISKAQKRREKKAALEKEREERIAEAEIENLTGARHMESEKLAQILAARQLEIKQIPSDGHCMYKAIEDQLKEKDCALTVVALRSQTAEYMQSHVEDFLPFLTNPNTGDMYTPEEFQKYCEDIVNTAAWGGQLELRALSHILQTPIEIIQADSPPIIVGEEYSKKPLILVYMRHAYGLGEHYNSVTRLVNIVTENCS
# Summary of the method: (§1)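 HEK293T lysate (495 µg per sample, in Tris/CHAPS/IGEPAL buffer with protease inhibitors) was exposed in triplicate for 3 h to fragment at 200 µM or to vehicle, then to Biotin-Ahx-Ub-VS at 0.5 µM final for 1 h. Labelled DUBs were enriched on NeutrAvidin, digested with LysC and trypsin, and analysed by diaPASEF LC-MS/MS. Spectronaut label-free quantities were normalised to the global median, and values are average log2 ratios of fragment over vehicle from an unpaired t-test. Only proteins with ≥2 unique peptides were used.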
# OTUD7B = molecular target: T2, OTUD7B (UniProt Q6GQQ9)
# T2 sequence (whole entry): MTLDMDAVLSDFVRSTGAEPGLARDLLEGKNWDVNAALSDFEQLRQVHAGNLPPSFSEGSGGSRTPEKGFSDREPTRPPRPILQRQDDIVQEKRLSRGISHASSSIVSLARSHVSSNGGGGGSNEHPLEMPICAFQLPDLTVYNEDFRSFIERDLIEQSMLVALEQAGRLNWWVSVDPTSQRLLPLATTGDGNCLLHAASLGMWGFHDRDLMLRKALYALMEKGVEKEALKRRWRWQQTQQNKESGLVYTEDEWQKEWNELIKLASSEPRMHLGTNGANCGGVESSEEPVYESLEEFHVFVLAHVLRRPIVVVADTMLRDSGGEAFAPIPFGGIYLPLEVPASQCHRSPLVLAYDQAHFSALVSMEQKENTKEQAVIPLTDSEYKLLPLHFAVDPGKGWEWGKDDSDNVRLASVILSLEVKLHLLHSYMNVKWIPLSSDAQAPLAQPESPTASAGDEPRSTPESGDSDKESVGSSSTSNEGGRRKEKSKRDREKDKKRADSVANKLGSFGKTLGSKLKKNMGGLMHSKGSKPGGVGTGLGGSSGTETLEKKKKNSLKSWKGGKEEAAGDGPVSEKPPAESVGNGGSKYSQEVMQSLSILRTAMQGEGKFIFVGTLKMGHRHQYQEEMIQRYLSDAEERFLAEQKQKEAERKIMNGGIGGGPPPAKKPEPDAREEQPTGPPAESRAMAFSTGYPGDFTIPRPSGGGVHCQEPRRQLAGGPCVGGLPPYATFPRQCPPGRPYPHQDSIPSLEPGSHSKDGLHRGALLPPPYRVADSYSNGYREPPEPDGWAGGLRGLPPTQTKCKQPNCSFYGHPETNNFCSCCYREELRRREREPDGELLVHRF
# Summary of the method: as §1
# PRPF8 = PRPF8 (UniProt Q6P2Q9)
# Summary of the method: as §1
# PSMD7 = molecular target: T3, PSMD7 (UniProt P51665)
# T3 sequence (whole entry): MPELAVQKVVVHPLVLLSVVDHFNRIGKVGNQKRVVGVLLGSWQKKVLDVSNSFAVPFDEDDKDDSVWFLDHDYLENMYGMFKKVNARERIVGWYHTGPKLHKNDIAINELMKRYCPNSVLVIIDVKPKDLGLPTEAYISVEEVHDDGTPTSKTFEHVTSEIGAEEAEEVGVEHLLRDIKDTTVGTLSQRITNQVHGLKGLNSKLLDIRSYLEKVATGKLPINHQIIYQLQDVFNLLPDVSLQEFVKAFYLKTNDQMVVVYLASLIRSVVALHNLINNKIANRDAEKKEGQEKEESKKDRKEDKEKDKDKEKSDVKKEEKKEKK
# Summary of the method: as §1
# UCHL1 = UCHL1 (UniProt P09936)
# Sequence of UCHL1 (P09936 whole entry, looked up): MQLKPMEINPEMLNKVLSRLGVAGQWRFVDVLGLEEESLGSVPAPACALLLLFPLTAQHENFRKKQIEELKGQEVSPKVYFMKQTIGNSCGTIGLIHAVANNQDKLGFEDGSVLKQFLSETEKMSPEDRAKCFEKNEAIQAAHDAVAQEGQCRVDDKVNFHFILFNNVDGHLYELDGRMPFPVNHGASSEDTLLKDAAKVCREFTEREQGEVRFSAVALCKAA
# Summary of the method: as §1
# UCHL3 = molecular target: T4, UCHL3 (UniProt P15374)
# T4 sequence (whole entry): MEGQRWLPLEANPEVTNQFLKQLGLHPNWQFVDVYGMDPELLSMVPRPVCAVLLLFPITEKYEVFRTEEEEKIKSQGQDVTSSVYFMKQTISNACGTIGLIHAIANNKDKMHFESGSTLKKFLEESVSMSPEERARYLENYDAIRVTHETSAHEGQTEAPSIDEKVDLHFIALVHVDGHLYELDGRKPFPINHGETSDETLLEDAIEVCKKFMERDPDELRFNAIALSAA
# Summary of the method: as §1
# UCHL5 = molecular target: T5, UCHL5 (UniProt Q9Y5K5)
# T5 sequence (whole entry): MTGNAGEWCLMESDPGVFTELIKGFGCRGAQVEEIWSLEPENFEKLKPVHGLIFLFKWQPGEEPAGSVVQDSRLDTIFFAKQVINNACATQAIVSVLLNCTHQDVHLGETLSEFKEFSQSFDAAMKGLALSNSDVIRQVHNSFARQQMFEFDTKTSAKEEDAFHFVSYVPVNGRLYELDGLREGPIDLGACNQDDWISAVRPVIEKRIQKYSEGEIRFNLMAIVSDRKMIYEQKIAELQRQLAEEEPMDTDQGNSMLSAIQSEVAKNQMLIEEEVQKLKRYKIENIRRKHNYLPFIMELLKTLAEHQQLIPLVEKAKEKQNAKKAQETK
# Summary of the method: as §1
# USP10 = USP10 (UniProt Q14694)
# Sequence of USP10 (Q14694 whole entry): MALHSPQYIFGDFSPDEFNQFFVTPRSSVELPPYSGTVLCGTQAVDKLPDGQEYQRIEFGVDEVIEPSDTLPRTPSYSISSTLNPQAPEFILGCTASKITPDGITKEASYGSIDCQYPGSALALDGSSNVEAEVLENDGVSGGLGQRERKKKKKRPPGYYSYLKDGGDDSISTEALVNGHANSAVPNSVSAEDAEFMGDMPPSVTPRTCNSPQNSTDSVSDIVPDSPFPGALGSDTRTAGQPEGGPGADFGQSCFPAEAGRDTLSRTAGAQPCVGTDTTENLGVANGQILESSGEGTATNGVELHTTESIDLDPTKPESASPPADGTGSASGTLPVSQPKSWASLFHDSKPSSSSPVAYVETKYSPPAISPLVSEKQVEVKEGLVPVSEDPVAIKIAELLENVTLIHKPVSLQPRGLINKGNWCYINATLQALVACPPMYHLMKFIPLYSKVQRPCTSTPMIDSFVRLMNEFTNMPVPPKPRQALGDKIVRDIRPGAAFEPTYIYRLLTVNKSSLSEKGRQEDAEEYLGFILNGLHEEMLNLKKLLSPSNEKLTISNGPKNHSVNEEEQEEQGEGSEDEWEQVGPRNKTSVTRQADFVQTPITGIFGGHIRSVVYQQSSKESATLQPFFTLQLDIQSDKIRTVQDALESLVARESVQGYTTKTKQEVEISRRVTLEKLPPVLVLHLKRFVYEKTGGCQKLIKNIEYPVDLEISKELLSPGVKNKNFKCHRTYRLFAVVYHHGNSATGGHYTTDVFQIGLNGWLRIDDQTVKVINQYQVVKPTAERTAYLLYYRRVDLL
# Summary of the method: as §1
# USP15 = molecular target: T6, USP15 (UniProt Q9Y4E8)
# T6 sequence (whole entry): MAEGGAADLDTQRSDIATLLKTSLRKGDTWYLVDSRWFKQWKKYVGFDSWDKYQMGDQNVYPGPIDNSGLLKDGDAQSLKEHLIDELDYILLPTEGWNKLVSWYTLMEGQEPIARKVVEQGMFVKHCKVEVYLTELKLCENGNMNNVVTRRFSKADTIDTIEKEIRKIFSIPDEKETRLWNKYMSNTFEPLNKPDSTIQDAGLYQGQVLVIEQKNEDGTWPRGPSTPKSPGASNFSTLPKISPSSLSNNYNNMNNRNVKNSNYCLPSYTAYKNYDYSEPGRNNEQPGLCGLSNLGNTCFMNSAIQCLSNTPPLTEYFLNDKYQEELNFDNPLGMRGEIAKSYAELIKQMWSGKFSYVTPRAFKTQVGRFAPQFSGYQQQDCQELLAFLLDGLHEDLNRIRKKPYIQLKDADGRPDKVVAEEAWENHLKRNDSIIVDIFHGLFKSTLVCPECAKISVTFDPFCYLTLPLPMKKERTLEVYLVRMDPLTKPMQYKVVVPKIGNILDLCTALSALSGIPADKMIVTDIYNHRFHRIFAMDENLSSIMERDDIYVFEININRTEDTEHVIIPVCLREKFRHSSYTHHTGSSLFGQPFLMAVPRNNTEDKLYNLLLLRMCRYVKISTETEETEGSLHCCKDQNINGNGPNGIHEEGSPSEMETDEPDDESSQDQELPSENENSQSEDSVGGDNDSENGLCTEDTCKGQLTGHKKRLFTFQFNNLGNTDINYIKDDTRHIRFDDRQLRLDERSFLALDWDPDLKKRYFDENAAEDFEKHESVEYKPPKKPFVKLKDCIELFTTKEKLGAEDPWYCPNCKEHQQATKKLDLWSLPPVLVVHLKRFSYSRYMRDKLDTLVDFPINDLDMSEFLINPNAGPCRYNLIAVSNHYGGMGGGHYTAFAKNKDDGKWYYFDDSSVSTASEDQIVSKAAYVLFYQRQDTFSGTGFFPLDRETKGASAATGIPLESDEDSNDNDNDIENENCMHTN
# Summary of the method: as §1
# USP16 = USP16 (UniProt Q9Y5T5)
# Sequence of USP16 (Q9Y5T5 whole entry, looked up): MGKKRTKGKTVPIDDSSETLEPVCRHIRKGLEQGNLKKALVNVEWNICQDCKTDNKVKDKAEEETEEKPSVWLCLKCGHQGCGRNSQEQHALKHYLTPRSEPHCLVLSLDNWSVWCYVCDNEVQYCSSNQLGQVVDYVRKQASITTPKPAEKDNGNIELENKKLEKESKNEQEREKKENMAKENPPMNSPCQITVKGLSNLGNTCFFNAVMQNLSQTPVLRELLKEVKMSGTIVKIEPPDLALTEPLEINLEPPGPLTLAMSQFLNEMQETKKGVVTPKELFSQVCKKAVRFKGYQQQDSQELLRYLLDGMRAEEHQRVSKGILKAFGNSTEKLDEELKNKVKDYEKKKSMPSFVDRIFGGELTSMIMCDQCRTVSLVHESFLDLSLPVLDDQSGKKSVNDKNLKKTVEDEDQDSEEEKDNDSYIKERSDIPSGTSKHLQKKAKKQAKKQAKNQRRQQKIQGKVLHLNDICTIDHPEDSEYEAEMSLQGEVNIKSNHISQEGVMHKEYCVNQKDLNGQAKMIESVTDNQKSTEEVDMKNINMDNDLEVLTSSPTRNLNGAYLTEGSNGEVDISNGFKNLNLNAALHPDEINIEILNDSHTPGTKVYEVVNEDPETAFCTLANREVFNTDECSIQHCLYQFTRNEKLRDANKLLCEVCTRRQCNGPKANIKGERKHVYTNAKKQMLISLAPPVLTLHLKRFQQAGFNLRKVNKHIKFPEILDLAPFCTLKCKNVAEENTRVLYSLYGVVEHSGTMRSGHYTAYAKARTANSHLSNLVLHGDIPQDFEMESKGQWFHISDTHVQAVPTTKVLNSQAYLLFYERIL
# Summary of the method: as §1
smiles,measurement,setting,value
NC(=O)C(Cc1ccccc1)NC(=O)CCl (stereo not given),log2 ratio of Biotin-Ahx-Ub-VS probe labelling,OTUD6B,-0.129
same,log2 ratio of Biotin-Ahx-Ub-VS probe labelling,OTUD7B,-0.38
same,log2 ratio of Biotin-Ahx-Ub-VS probe labelling,PRPF8,-0.0593
same,log2 ratio of Biotin-Ahx-Ub-VS probe labelling,PSMD7,-0.0419
same,log2 ratio of Biotin-Ahx-Ub-VS probe labelling,UCHL1,-1.73 (active)
same,log2 ratio of Biotin-Ahx-Ub-VS probe labelling,UCHL3,0.313
same,log2 ratio of Biotin-Ahx-Ub-VS probe labelling,UCHL5,-0.295
same,log2 ratio of Biotin-Ahx-Ub-VS probe labelling,USP10,-0.0595
same,log2 ratio of Biotin-Ahx-Ub-VS probe labelling,USP15,-0.0229
same,log2 ratio of Biotin-Ahx-Ub-VS probe labelling,USP16,0.0723
